The subject of assay [1] is TRPC4 beta (transient receptor potential cation channel C4), mouse. Nature of the assay: activators of mouse TRPC4 channel, confirmation, cell-based, Fluo4 calcium, HEK293 TRPC4beta/mu-opioid, duplicates, 10 µM (AID 2426;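 active = fluorescence ratio normalized to control raised more than 50% in primary screen plus both repeat runs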;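 as to activation: percent rise of integrated ratio over buffer wells lacking compound which define 0%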). The following applies: Fluo4 calcium fluorescence, at 10 µM; hits give high values.
Assay [2] deals with transient receptor potential cation channel C4 beta (TRPC4), mouse. Put plainly: activators of mouse TRPC4 channel, confirmation, cell-based, second round, Fluo4, HEK293 TRPC4beta/mu-opioid, 1 µM (AID 2461).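 As to activation: 0% = wells without test compound as baseline of integrated fluorescence ratio.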 The following applies: Fluo4 calcium fluorescence, at 1 µM; hits give high values.
The subject of assay [3] is TRPC4 (transient receptor potential cation channel C4 beta), mouse. Put plainly: positive allosteric modulators of mouse TRPC4, confirmation, cell-based, second round, Fluo-4, HEK293 TRPC4beta/mu-opioid, 1 µM (AID 2554;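 active = primary screen hit whose fluorescence ratio, in both repeats, exceeds the weak agonist control mean by 3 SD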). The following applies: DAMGO EC20, Fluo-4 calcium flux, at 1 µM; hits give high values.
Assay [4] has as its system TRPC4 beta (transient receptor potential cation channel C4), mouse. Nature of the assay: positive allosteric modulators of mouse TRPC4, confirmation, cell-based, Fluo-4, HEK293 TRPC4beta/mu-opioid (AID 2555;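 active = primary screen hit whose calcium fluorescence ratio, in both repeats, exceeds the weak agonist control mean by 3 SD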). As to conditions: DAMGO EC20, Fluo-4 calcium flux, at 10 µM; hits give high values. A general note: A change in cytosolic calcium serves as a functional read-out for many receptors and channels.

The target in assay [5] is Short transient receptor potential channel 4 (Mus musculus) (UniProt Q9QUQ5). Put plainly: inhibitors of mouse TRPC4 channel, confirmation, cell-based, Fluo4, HEK293 TRPC4beta/mu-opioid (AID 2636;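 active = calcium signal cut by more than 3 SD below the full-agonist control yet still positive, in both repeats and the earlier primary screen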). As to conditions: DAMGO, Fluo4 calcium flux, at 10 µM; hits give high values.
The target is the same in assay [6]. Nature of the assay: inhibitors of mouse TRPC4 channel, confirmation, cell-based, second round, Fluo4, HEK293 TRPC4beta/mu-opioid, 1 µM (AID 2637;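 active = calcium signal ratio cut to more than 3 SD under the fully stimulated control mean yet still positive, in both repeats and the primary screen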). As to conditions: Fluo4 calcium flux, DAMGO, at 1 µM; hits give high values.
The target is the same in assay [7]. Nature of the assay: TRPC4 positive allosteric modulators, dose response, cell-based, HEK293 TRPC4/mu-opioid, Fluo-4 calcium, EC20 DAMGO (AID 434941;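 active = earlier screen potentiator hit that boosts the TRPC4 ion channel at some dose, with a dose response; inactive = no potentiation, no dose response, or not a prior hit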;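 also: calcium entry triggered by an EC20 dose of DAMGO at the co-expressed mu-opioid receptor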).
Assay [8] shares this target. Put plainly: mouse TRPC4 channel inhibitors, dose response, cell-based, HEK293 TRPC4/mu-opioid, Fluo-4 calcium (AID 434942;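 active = primary screen inhibitor hit that blocks the TRPC4 channel at some tested dose, yielding a dose curve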).
Assay [9] deals with Short transient receptor potential channel 6 (Mus musculus) (UniProt Q61143). Nature of the assay: inhibition of mouse TRPC6 channel, confirmation, selectivity assay for TRPC4 inhibitor project, cell-based, HEK293, membrane potential dye, duplicate (AID 434948;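 active = active in primary screen and both duplicates, each dropping signal beyond three positive-control SD with fluorescence still positive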). The following applies: HEK293 TRPC6, membrane potential dye fluorescence, at 10 µM, stimulated with maximal-effect acetylcholine; hits give high values.

Assay [10] shares this target. Nature of the assay: activation of mouse TRPC6 channel, confirmation, selectivity assay for TRPC4 activator project, cell-based, HEK293, membrane potential dye, duplicate (AID 434950;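 active = membrane potential signal rise above negative control mean plus 3 SD in both duplicates, also active in the earlier TRPC4 screen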;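 as to activation: 0% = buffer only wells and 100% = acetylcholine maximal-effect wells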). As to conditions: HEK293 TRPC6, membrane potential fluorescence, at 10 µM; hits give high values.
The target is the same in assay [11]. Nature of the assay: TRPC6 potentiation by TRPC4 potentiator hits, confirmation, selectivity assay for TRPC4 potentiator project, HEK293 cells, membrane potential dye, duplicate (AID 434952;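 active = compound raising the membrane signal above positive-control mean plus 3 SD in both repeats, and a primary screen hit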). As to conditions: HEK293 TRPC6, membrane potential dye fluorescence, at 10 µM, maximal acetylcholine added after compound; hits give high values.
Assay [12] concerns the target Short transient receptor potential channel 4 (Mus musculus) (UniProt Q9QUQ5). Put plainly: calcium flux activators in TRPC4/5HT1a cells, counter-screen for TRPC4 activator project, cell-based, second counter screen, HEK293 TRPC4/5HT1a, Fluo-4 (AID 434977;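 active = calcium signal rise above buffer-control mean plus 5 SD in both duplicates, and also a hit in the primary screen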;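 as to activation: plate controls were assay buffer for no effect and maximal serotonin response for full effect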). As to conditions: Fluo-4 calcium flux, at 10 µM; hits give high values.
Assay [13] in a line: calcium flux inhibitors in TRPC4/5HT1a cells, confirmation, counter-screen for TRPC4 inhibitor project, cell-based, second counter screen, HEK293 TRPC4/5HT1a, Fluo-4 (AID 434978;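 active = primary screen active whose calcium signal fell more than 3 SD beyond the full-serotonin control mean in both duplicate plates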;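 also: serotonin given first at submaximal then at maximal dose after compound preincubation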). As to conditions: Fluo-4 calcium flux, at 10 µM, serotonin added to trigger calcium flux; hits give high values.
Assay [14] has as its system TRPC4 (mouse), co-expressed with 5HT1a in HEK293. Put plainly: calcium flux potentiators in TRPC4/5HT1a cells, confirmation, counter-screen for TRPC4 potentiator project, cell-based, second counter screen, HEK293 TRPC4/5HT1a, Fluo-4 (AID 434979;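 active = signal rise over 3 SD above mean of control wells given weak agonist, in both repeats and first screen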). The following applies: Fluo-4 calcium flux, at 10 µM, serotonin added at its EC20 dose; hits give high values.
A short description of assay [15]: calcium flux activation in mu-opioid HEK293 cells, confirmation, counter-screen for TRPC4 activator project, cell-based, HEK293 mu-opioid receptor line (AID 449723;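 active = hit in primary screen, with calcium signal over 5 SD above buffer well mean in both duplicates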;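 also: counter screen cells carry the mu-opioid receptor alone and lack TRPC4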). As to conditions: Fluo-4 calcium fluorescence, at 10 µM; hits give high values.
Assay [16] in a line: calcium flux enhancement in mu-opioid HEK293 cells, confirmation, counter-screen for TRPC4 allosteric potentiator project, cell-based, HEK293 mu-opioid receptor line (AID 449724;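 active = calcium signal rise more than 3 SD above the low-dose agonist control mean, in both duplicate plates and the primary screen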;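 also: HEK293 cells carrying mu-opioid receptor only with no TRPC4 channel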). The following applies: Fluo-4 calcium flux, at 10 µM, compound added before EC20 DAMGO stimulus; hits give high values.

SMILES strings stand for the structures. For part of these data: Potency and affinity values are given separately. Calls of active or inactive are those of the source.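 The calls were made as follows, unless noted: active = primary screen active and over 50% activation in each of two duplicate runs; inactive = the rest.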

Short transient receptor potential channel 6 (Mus musculus), sequence (Q61143 whole entry, looked up): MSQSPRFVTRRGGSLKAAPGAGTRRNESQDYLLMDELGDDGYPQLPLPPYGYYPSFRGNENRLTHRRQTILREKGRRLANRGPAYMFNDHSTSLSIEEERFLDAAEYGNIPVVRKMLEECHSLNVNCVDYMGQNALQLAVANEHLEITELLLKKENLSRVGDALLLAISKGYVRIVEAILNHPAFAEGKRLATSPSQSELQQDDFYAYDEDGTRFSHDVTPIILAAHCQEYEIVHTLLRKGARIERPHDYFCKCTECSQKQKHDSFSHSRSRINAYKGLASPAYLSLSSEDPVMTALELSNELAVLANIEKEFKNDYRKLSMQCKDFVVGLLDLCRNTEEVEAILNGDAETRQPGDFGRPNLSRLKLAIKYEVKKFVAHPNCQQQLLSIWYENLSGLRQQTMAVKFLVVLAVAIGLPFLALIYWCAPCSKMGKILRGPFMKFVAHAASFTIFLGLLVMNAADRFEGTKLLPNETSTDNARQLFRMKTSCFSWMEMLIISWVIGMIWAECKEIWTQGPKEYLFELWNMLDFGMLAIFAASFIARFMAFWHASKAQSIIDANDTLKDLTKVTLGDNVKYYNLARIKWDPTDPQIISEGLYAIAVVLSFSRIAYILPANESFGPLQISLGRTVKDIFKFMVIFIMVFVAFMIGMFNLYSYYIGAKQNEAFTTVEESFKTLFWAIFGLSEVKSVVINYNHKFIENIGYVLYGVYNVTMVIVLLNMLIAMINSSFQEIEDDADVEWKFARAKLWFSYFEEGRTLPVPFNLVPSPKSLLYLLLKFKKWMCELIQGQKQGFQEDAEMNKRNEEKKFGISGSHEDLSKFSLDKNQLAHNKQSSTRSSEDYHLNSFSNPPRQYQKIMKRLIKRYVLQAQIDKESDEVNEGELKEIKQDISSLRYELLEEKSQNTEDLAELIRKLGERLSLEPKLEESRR
Short transient receptor potential channel 4 (Mus musculus), sequence (Q9QUQ5 whole entry, looked up): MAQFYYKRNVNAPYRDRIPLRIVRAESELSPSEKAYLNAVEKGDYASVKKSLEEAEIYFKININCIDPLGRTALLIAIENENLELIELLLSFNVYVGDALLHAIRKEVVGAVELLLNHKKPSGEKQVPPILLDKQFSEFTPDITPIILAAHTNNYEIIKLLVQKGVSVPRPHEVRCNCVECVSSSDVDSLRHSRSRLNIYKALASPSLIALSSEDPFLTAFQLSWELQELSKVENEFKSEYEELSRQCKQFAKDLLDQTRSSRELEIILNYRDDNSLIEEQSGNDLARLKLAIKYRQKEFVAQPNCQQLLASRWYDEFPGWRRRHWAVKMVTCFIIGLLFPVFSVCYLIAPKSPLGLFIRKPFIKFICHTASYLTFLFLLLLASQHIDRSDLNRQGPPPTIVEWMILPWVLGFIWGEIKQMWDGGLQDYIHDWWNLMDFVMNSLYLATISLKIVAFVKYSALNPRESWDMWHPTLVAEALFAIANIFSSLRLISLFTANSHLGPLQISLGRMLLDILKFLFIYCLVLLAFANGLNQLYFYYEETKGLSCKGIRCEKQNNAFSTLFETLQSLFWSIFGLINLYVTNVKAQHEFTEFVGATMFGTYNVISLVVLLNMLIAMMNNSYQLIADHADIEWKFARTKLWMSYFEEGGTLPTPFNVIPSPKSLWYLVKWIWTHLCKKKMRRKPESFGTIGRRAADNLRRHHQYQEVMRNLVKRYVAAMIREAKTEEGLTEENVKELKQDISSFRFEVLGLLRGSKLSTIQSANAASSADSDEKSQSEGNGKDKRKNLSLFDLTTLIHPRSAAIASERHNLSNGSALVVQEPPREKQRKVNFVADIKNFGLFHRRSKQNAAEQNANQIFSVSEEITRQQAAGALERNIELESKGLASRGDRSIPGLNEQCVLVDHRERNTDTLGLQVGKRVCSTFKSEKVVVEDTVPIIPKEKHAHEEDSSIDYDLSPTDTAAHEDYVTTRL

For the compound `CN(C)C(CNC(=S)Nc1ccccc1Cl)c1cccnc1` (stereo not given), the activation is 109% (active) in assay [1] and 144% (active) in [2]. Also, the result in assay [3], in assay [4], in assay [5], in assay [6], in assay [7] and in assay [8] was inactive. Also, the compound was classed as inactive in [9], in assay [10], in [11], in assay [12], in assay [13] and in assay [14]. In addition, the outcome in assay [15] and in assay [16] was inactive.
For the compound `CC(C)C1CC(CCNCc2ccc3c(c2)OCO3)(c2ccccc2)CCO1` (stereo not given), the activation was 96% (active) in assay [1], 64% (active) in assay [10] and 5.88% (active) in assay [12]. Also, the result in [2], in assay [3], in [4], in assay [5], in assay [6] and in assay [7] was inactive. Also, the outcome in assay [8], in [9], in assay [11], in [13], in assay [14] and in assay [15] was inactive. Besides, the outcome in assay [16] was inactive.
For the compound `CN(CCc1ccccn1)C1CC(=O)N(c2ccc(Cl)cc2)C1=O` (stereo not given), the activation in [1] is 195% (active); in assay [2], 70% (active); in assay [12] it was 102% (active). Further, the outcome in [3], in [4], in [5], in [6], in assay [7] and in assay [8] was inactive. The result in assay [9], in [10], in assay [11], in [13], in assay [14] and in [15] was inactive. In addition, the outcome in assay [16] was inactive.
For the compound `COC(=O)NCC(c1ccc2c(c1)OCO2)N1CCN(c2ccc(OC)cc2)CC1` (stereo not given), the activation in assay [1] is 85% (active). Further, the result in [2], in assay [3], in assay [4], in assay [5], in assay [6] and in [7] was inactive. In addition, the outcome in assay [8], in assay [9], in assay [10], in assay [11], in assay [12] and in assay [13] was inactive. Further, the result in assay [14], in assay [15] and in assay [16] was inactive.
Take `CN1C2C=C(N(CCc3ccccc3)C(=O)c3ccc(Cl)cc3)CC1CC2` (stereo not given): the result in [1], in assay [2], in assay [3], in assay [4], in [5] and in assay [6] was inactive. Also, the outcome in assay [7], in [8], in assay [9], in assay [11], in [12] and in assay [13] was inactive. Besides, the result in assay [14], in assay [15] and in assay [16] was inactive. The activation in assay [10] is 50% (active).
For the compound `CCN1/C(=C\c2ccc3cc(C)ccc3[n+]2CC)Sc2cc(C)c(C)cc21`, the activation is 177% (active) in [1], 66.7% (active) in assay [12], 152% (active) in [15] and 1520% (active) in assay [16]. The outcome in assay [2], in assay [3], in assay [5], in [6], in assay [7] and in assay [8] was inactive. Further, the compound was classed as inactive in assay [9], in [10], in [11] and in [13]. Moreover, the potentiation in assay [4] is 59% (active); in assay [14], 41.7% (active).
Consider `COc1ccc(Cl)cc1C(=O)Nc1ccccc1N1CCN(C)CC1`, for which the values for the activation in [1] and in assay [12] were 120% (active) and 16% (active), respectively. Besides, the result in [2], in [3], in assay [4], in [5], in [6] and in [7] was inactive. Besides, the result in assay [8], in assay [9], in assay [10], in assay [11], in assay [13] and in assay [14] was inactive. Besides, the outcome in assay [15] and in assay [16] was inactive.
Turning to `COC(=O)c1ccc(C(=S)NCC2(N(C)C)CCCCC2)cc1`, the activation was 181% (active) in assay [1], 41% (active) in assay [10], 22.2% (active) in assay [12] and 14.7% (active) in assay [15]. Moreover, the outcome in assay [2], in [3], in [4], in assay [5], in assay [6] and in [7] was inactive. In addition, the outcome in assay [8], in assay [9], in assay [11], in assay [13], in assay [14] and in assay [16] was inactive.
In the case of `O=C(NCc1ccccc1)C1=C[C@@H](C2CCCCC2)C[C@@H](OCc2ccc(CO)cc2)O1`, the activation in [1] is 183% (active); in assay [10], 30.5% (active); in [12], 112% (active). Besides, the result in [2], in assay [3], in assay [4], in [5], in assay [6] and in [7] was inactive. Besides, the result in [8], in assay [9], in assay [11], in [13], in assay [14] and in assay [15] was inactive. Further, the result in assay [16] was inactive.
For the compound `COc1ccccc1/C=C/CN1CCCC(CCC(=O)NCc2ccc(F)c(F)c2)C1` (stereo not given), the activation in assay [1] is 92% (active); in [2], 79% (active); in [10] it was 43.5% (active); in assay [12], 35.2% (active). Further, the outcome in assay [3], in assay [4], in [5], in assay [6], in [7] and in assay [8] was inactive. In addition, the compound was classed as inactive in assay [9], in assay [11], in assay [13], in [14], in assay [15] and in assay [16].
Turning to `CCCn1ncc(CN2CCC(n3nccc3NC(=O)CCc3ccccc3)CC2)c1C`, the results for the activation in [1], in assay [2] and in [10] were 132% (active), 115% (active) and 36.5% (active), respectively. Moreover, the result in [3], in assay [4], in assay [5], in assay [6], in assay [7] and in assay [8] was inactive. Further, the compound was called inactive in [9], in assay [11], in [12], in assay [13], in [14] and in assay [15]. Moreover, the outcome in [16] was inactive.
Regarding `OCC1(CC2CCCCO2)CCN(Cc2ccccc2-c2ccco2)CC1` (stereo not given), the result in assay [1], in [2], in assay [3], in [4], in assay [5] and in [6] was inactive. The outcome in [7], in assay [8], in assay [9], in assay [10], in [11] and in assay [12] was inactive. Moreover, the outcome in assay [13], in assay [14], in assay [15] and in assay [16] was inactive.
`CCCCN1/C(=C/c2ccc3ccccc3[n+]2CC)Sc2ccccc21`: the activation in assay [1] is 412% (active); in assay [12], 154% (active); in assay [15], 271% (active). The result in assay [2], in [3], in assay [4], in [5], in [6] and in assay [7] was inactive. Also, the outcome in [8], in assay [9], in assay [10], in assay [11], in assay [13] and in [14] was inactive. Moreover, the outcome in [16] was inactive.
With `Cc1ccc(C(=O)NNC(=S)NC(=O)COc2ccccc2)cc1`, the activation is 171% (active) in assay [1] and 112% (active) in assay [12]. Also, the outcome in assay [2], in assay [3], in assay [4], in assay [5], in [6] and in [7] was inactive. Also, the outcome in assay [8], in assay [9], in assay [10], in [11], in assay [13] and in assay [14] was inactive. Moreover, the result in [15] and in assay [16] was inactive.
On to `CCOC(=O)C1(Cc2cccc(F)c2)CCN(Cc2cnn(CC)c2)CC1`, for which the activation was 118% (active) in assay [1], 92% (active) in [2] and 51.5% (active) in [10]. Besides, the result in [3], in assay [4], in assay [5], in assay [6], in assay [7] and in assay [8] was inactive. The call in [9], in assay [11], in assay [12], in assay [13], in [14] and in assay [15] was inactive. The result in [16] was inactive.

(Values after PubChem BioAssay.)
